Screening results: PubChem BioAssay, National Center for Advancing Translational Sciences (NCATS)
A selection: hits, their analogues and other compounds. The true share with any hit is near 18%.
TDP1 cell noCPT – qHTS for Inhibitors of human tyrosyl-DNA phosphodiesterase 1 (TDP1): qHTS in cells in absence of CPT. 420,000 tested, 15% active. AID 686978, 2013. DT40 Tdp1-/- hTDP1 cells, no CPT, ATP luminescence, 48 h. Potency, µM (series often up to 46.2 µM), without a hit: at the highest dose activity change, negative = growth inhibition, hits mostly inhibitors; note: nearly all actives have a fitted effect of over 55% in size
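No-CPT arm: Tdp1-/-;hTDP1 DT40 cells (400/well) plus compounds, incubated ≥48 hr at 37 °C. Readout CellTiter-Glo luminescence.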
TDP1 inh – TDP1 (human) enzyme inhibition; Potency, µM (titrated, usually from 130 µM), for the others: at the highest dose activity change, negative = inhibition, most hits filed as inhibitors; Q9NUW8; AID 485290; 350,000 tested, 0.28% active; recombinant TDP1, AlphaScreen DNA substrate cleavage; note: nearly all actives have a fitted effect of over 40% in size
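Compounds were preincubated with Tdp1 (1 nM final) for 15 min at room temperature before substrate (15 nM final) started a 5 min reaction; beads (10 ug/ml final) were then added for 10 min before AlphaScreen detection.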
VDR inh – inhibitors of human vitamin D receptor | P11473 | VDR-SRC2-3 peptide fluorescence polarization, 2 h | Potency, µM, without a hit: max response, negative = inhibition, hits mostly inhibitors | 400,000 tested, 0.93% active | AID 504847
Target sequence (P11473 whole entry, looked up): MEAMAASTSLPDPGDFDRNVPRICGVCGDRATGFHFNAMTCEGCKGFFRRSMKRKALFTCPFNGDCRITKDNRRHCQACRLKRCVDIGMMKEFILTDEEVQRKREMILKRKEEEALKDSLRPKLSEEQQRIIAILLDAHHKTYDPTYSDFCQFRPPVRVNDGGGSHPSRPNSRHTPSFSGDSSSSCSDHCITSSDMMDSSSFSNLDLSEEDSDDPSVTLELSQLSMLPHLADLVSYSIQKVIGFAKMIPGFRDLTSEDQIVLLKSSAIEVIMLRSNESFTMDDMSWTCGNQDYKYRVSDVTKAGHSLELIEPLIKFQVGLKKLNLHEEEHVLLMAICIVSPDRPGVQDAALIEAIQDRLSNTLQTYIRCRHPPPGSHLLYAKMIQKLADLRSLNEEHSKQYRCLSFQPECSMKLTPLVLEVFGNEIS
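Fluorescence polarization assay of small-molecule disruption of VDR binding to coregulator peptide SRC2-3. Compounds and controls pin-transferred, then read after 2 h incubation at ambient room temperature.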
TDP1 cell CPT – growth inhibition of DT40 Tdp1-/-;hTDP1 cells with camptothecin (screen for TDP1 inhibitors). chicken DT40 Tdp1-/-;hTDP1 cells + 20 nM CPT, ATP luminescence, 48 h. Potency, µM (series often up to 46.2 µM), inactives show top-dose activity change, negative = growth inhibition, usual class: inhibitors. 420,000 tested, 12% active. AID 686979; note: nearly all actives have a fitted effect of over 55% in size
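Chicken DT40 Tdp1-/- cells complemented with human TDP1, 400 cells/well, exposed to compounds plus 20 nM camptothecin for at least 48 h at 37 C; viability read as ATP content by CellTiter-Glo luminescence.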
PLK1 PBD inh – inhibitors of human PLK1 polo-box domain binding; 360,000 tested, 2.8% active; Plk1 PBD binding of FITC phosphopeptide, fluorescence polarization; Potency, µM, inactives show max response, negative = inhibition, usual class: inhibitors; note: series mostly up to about 57 µM; nearly all actives have a fitted effect of over 65% in size
KAT2A inh – inhibitors of human GCN5L2 histone acetyltransferase | Potency, µM (titrated, usually from 58.9 µM), for the others: top-dose activity change, negative = inhibition, actives largely listed as inhibitors | 390,000 tested, 0.21% active | GCN5L2 HAT assay, ThioGlo1 CoA-SH fluorescence | AID 504327 | Q92830
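Enzyme at 20nM final was mixed with library compounds for 15 min at room temperature. Peptide H3(1-25) at 75uM, acetyl-CoA at 70uM and ThioGlo1 at 50uM were then added. Plates were read immediately and after 20 min (Ex340nm/Em540nm).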
Numbers without * were called inactive; [ ] = dose if it differs, or a comment. Calls come from the whole dose curve; as a rule, active = well fitted curve in the direction sought with a large enough effect; inconclusive = small, poorly fitted or top-dose-only effect, or another doubt; inactive = no such curve, though single readings can be large; an effect the other way counts as inactive or inconclusive. % is set by controls: 0 for no effect and ±100 for the full control effect; potency is the fitted concentration of half-maximal effect.

How did O=S1(=O)C=C(SCc2ccc(Cl)c(Cl)c2)Nc2ccccc21 do in these assays?
TDP1 cell noCPT: inconclusive; TDP1 inh: -2.1%; VDR inh: 34.2%; TDP1 cell CPT: 23.1µM*; PLK1 PBD inh: -12.6%; KAT2A inh: -8.9%

How did C=CCN(c1ccc(OC)cc1)S(=O)(=O)c1ccc(Cl)c(C(=O)OCC(=O)c2c(N)n(C)c(=O)n(C)c2=O)c1 do in these assays?
TDP1 cell noCPT: inconclusive; VDR inh: 0.3%; TDP1 cell CPT: inconclusive; PLK1 PBD inh: 5.0%

What do the screens show for `Cc1ccc2cc(CCNC(=O)c3cccc([N+](=O)[O-])c3)c(=O)[nH]c2c1`?
TDP1 cell noCPT: 20.6µM*; TDP1 inh: 7.5%; VDR inh: 3.8%; TDP1 cell CPT: 20.6µM*; PLK1 PBD inh: -12.1%; KAT2A inh: inconclusive

Results for CCOC(=O)CNC(=O)C1CCN(S(=O)(=O)c2ccc(-c3nn[nH]n3)cc2)CC1 ?
TDP1 cell noCPT: -8.2%; TDP1 inh: 11.3%; VDR inh: 3.2%; TDP1 cell CPT: -15.6%; PLK1 PBD inh: 3.1%; KAT2A inh: -0.7%

What do the screens show for `CCNc1ncc2nc(-c3ccc(OC)cc3)c(=O)n(-c3ccc(OC)cc3)c2n1`?
TDP1 cell noCPT: 0.0326µM*; VDR inh: -0.8%; TDP1 cell CPT: inconclusive; KAT2A inh: -29.0%

Results for COc1cccc(OC)c1C(=O)Nc1cccc(-c2nc3ccccc3[nH]2)c1 ?
TDP1 cell noCPT: 18.4µM*; TDP1 inh: -5.6%; VDR inh: 11.0%; TDP1 cell CPT: inconclusive; PLK1 PBD inh: -3.2%; KAT2A inh: -6.3%

What do the screens show for `CC(CNS(=O)(=O)c1ccccc1)(c1ccccc1)N1CCOCC1` (centres undefined)?
TDP1 cell noCPT: -14.2%; TDP1 inh: 5.5%; VDR inh: -6.7%; TDP1 cell CPT: -8.4%; PLK1 PBD inh: 1.7%; KAT2A inh: -3.2%

How did O=C(Nc1ccccn1)c1ccc([N+](=O)[O-])o1 do in these assays?
TDP1 cell noCPT: 16.4µM*; TDP1 inh: 1.2%; VDR inh: -1.4%; TDP1 cell CPT: 16.4µM*; PLK1 PBD inh: -2.1%; KAT2A inh: 0.5%

How did O=C(N/N=C/c1ccc(F)cc1)c1sccc1OCc1ccc(F)cc1 do in these assays?
TDP1 cell noCPT: 18.4µM*; TDP1 inh: 6.9%; VDR inh: 18.4%; TDP1 cell CPT: 16.4µM*; PLK1 PBD inh: -5.8%; KAT2A inh: -6.7%

How did NC(Cc1ccc(F)cc1)c1csc(Nc2nccc(C(F)(F)F)n2)n1 (centres undefined) do in these assays?
TDP1 cell noCPT: 14.6µM*; TDP1 cell CPT: inconclusive; PLK1 PBD inh: -2.7%

What do the screens show for `COC(=O)C1(C(=O)OC)C[C@H](/C=C/c2ccccc2)N(Cc2ccccc2OC)[C@@H]1c1ccc(F)cc1`?
TDP1 cell noCPT: inconclusive; TDP1 cell CPT: inconclusive; PLK1 PBD inh: 11.4%

Results for COc1ccc(C2CC(=O)C(C(c3ccc(O)cc3)C3C(=O)CC(c4ccc(OC)cc4)CC3=O)C(=O)C2)cc1 (centres undefined) ?
TDP1 inh: 1.2%; KAT2A inh: -5.6%

What do the screens show for `O=C(c1cc(C(F)(F)F)cc(C(F)(F)F)c1)N1CCC2(CCCN(c3ccncc3)C2)CC1`?
TDP1 cell noCPT: 20.6µM*; VDR inh: -13.9%; TDP1 cell CPT: inconclusive; KAT2A inh: -21.1%

What do the screens show for `CCOC(=O)C1=CCC(c2ccccc2C(F)(F)F)N(S(=O)(=O)c2ccc(C)cc2)C1` (centres undefined)?
TDP1 cell noCPT: 23.1µM*; TDP1 cell CPT: 23.1µM*; PLK1 PBD inh: -18.2%

How did NC(CCc1ccccc1)c1csc(NC(=O)NCC2CCCCC2)n1 (centres undefined) do in these assays?
TDP1 cell noCPT: 14.6µM*; TDP1 cell CPT: 14.6µM*; PLK1 PBD inh: -6.9%

Results for COc1ccc(NC(=O)C(=O)NCC(c2cccnc2)N2CCc3ccccc32)cc1OC (centres undefined) ?
TDP1 cell noCPT: 20.6µM*; TDP1 inh: 2.6%; VDR inh: -2.1%; TDP1 cell CPT: inconclusive; KAT2A inh: 0.3%

Results for COc1ccc(-c2nc(N3CCN(S(=O)(=O)c4ccc(F)cc4)CC3)c3ccccc3n2)cc1 ?
TDP1 inh: -1.2%; VDR inh: -21.5%

What do the screens show for `CCN(CC)c1ccc(/C=C/c2nc3ccccc3s2)cc1`?
TDP1 inh: 7.9%; KAT2A inh: 1.3%

What do the screens show for `O=C1CN(c2ccccc2)C(=S)N1C(=O)c1ccccc1`?
TDP1 cell noCPT: -21.2%; VDR inh: -28.0%; TDP1 cell CPT: -0.1%; PLK1 PBD inh: 26.7µM*; KAT2A inh: -2.3%

What do the screens show for `CN(C)C(=O)CN1C(=O)c2cccc3cccc1c23`?
TDP1 cell noCPT: -8.5%; TDP1 inh: 0.2%; VDR inh: 6.4%; TDP1 cell CPT: -5.0%; PLK1 PBD inh: 2.0%; KAT2A inh: -3.1%

What do the screens show for `O=C(Nc1ccc(S(=O)(=O)N2CCCC2)cc1)C1CCN(S(=O)(=O)c2ccc(F)cc2)CC1`?
TDP1 cell noCPT: 18.4µM*; TDP1 inh: -6.8%; VDR inh: -12.7%; TDP1 cell CPT: inconclusive; PLK1 PBD inh: -9.2%; KAT2A inh: -25.7%

Results for CCOC(=O)c1ccc(CN(Cc2ccccc2C)S(=O)(=O)c2ccc(C(C)(C)C)cc2)cc1 ?
TDP1 cell noCPT: 18.4µM*; TDP1 inh: 2.6%; VDR inh: -1.1%; TDP1 cell CPT: inconclusive; KAT2A inh: -1.4%

How did Cc1ccc(C(C)C)c(OCC(=O)OCC(=O)c2c(N)n(C)c(=O)n(C)c2=O)c1 do in these assays?
TDP1 cell noCPT: 16.4%; TDP1 inh: 1.6%; VDR inh: 2.0%; TDP1 cell CPT: -0.9%; PLK1 PBD inh: 0.7%; KAT2A inh: -5.8%

How did Cc1ccc(CNC(=O)[C@H]2C[C@@H]2[C@H](NP(=O)(c2ccccc2)c2ccccc2)c2ccccc2)c(F)c1F do in these assays?
TDP1 inh: -1.5%

What do the screens show for `CCC1CCCCN1CC(=O)N1CCCc2c1c(=O)oc1ccc(OCc3ccccc3)cc21` (centres undefined)?
TDP1 cell noCPT: 10.3µM*; VDR inh: -4.0%; TDP1 cell CPT: 14.6µM*; KAT2A inh: -14.1%

How did COc1ccc(N2CCN(C(=O)c3nn(C)c4c3CSc3ccccc3-4)CC2)cc1 do in these assays?
TDP1 cell noCPT: inconclusive; TDP1 inh: 5.7%; VDR inh: 3.5%; TDP1 cell CPT: -108.7%; KAT2A inh: 0.1%

Results for CCCC12CN3CC(C)(CN(C1)C3c1ccc(OC(C)C)cc1)C2=O (centres undefined) ?
TDP1 cell noCPT: inconclusive; TDP1 inh: -4.2%; VDR inh: 1.6%; TDP1 cell CPT: -29.7%; PLK1 PBD inh: -7.7%; KAT2A inh: -2.6%

Results for COc1ccccc1NC(=O)c1ccccc1NS(C)(=O)=O ?
TDP1 cell noCPT: 14.6µM*; TDP1 inh: 2.3%; VDR inh: 10.2%; TDP1 cell CPT: inconclusive; PLK1 PBD inh: -7.1%; KAT2A inh: 2.1%

Results for CCC(=NOCc1ccccc1)C(=O)NNS(=O)(=O)c1ccc(C)cc1 ?
TDP1 cell noCPT: 1.4%; VDR inh: -9.3%; TDP1 cell CPT: -25.0%; PLK1 PBD inh: 5.9%

How did COc1ccc(CCNC(=O)c2ccc(OC)c(OC)c2)cc1OC do in these assays?
TDP1 cell noCPT: -11.6%; VDR inh: 3.5%; TDP1 cell CPT: 6.4%; PLK1 PBD inh: -14.3%; KAT2A inh: -2.3%
